Measurements taken from PubChem BioAssay (NCI).
The panel holds about 83,000 compounds, 20% with a hit somewhere; the sample as a whole holds those more often.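 Method: cells in 96-well plates; compound added at one concentration; 48 h incubation; percent growth measured; values under 10 scored active.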 A number with no mark means an inactive call. Calls of active or inactive are those of the source.

Assays:
Experiment in all cases: NCI-60 one-dose screen, 48 h (100 = growth as untreated, 0 = no growth, -100 = all killed)
Conditions in all cases: 10 µM
[1] = tested on: HT29 colon
[2] = tested on: SNB-75 CNS
[3] = tested on: SNB-19 CNS
[4] = tested on: U251 CNS
[5] = tested on: PC-3 prostate
[6] = tested on: SK-MEL-5 melanoma
[7] = tested on: UACC-62 melanoma
[8] = tested on: LOX IMVI melanoma
[9] = tested on: SK-MEL-28 melanoma

Row | Structure (SMILES) | growth [1] | growth [2] | growth [3] | growth [4] | growth [5] | growth [6] | growth [7] | growth [8] | growth [9]
1 | O=C1OCC2=C1C(c1cccc(Br)c1)c1cc3c(cc1N2CCO)CCC3 (stereo not given) | -12.1% (active) | 37.5% | 28.8% | 5.68% (active) | 22.4% | -12.6% (active) | 20.2% | 15.5% | 62%
2 | O=C(Nc1cccc(-n2cc(-c3ccncc3)c(-c3ccc(O)c(Cl)c3)n2)c1)c1ccc(N2CCOCC2)c(C(F)(F)F)c1 | 12.4% | 33.5% | 67.9% | -13% (active) | 24.4% | 40.9% | 43.3% | 21.1% | 49.7%
3 | O=C(Nc1cccc(-n2cc(-c3ccncc3)c(-c3ccc(O)c(Cl)c3)n2)c1)Nc1ccc(Cl)c(Cl)c1 | 37.8% | 7.7% (active) | 38.2% | -70.9% (active) | -7.87% (active) | -47% (active) | -43% (active) | -34.4% (active) | -21.5% (active)
4 | C/C(N)=C(\C#N)C(=O)c1ccccc1 | 105% | 93.1% | 107% | 98.2% | 98.2% | 99.5% | 109% | 99.8% | 108%
5 | O=S(=O)(NCCCNc1nccc(-c2c(-c3ccc(F)cc3)nc3sccn23)n1)c1ccc2ccccc2c1 | -7.72% (active) | 50.1% | 82.4% | 27.4% | 35.5% | 43.4% | 45% | 37.3% | 72.6%
6 | CCN(CC)CCSCCN(CC)CC | 104% | 96.3% | 106% | 91.7% | 96.5% | 99.6% | 102% | 99% | 103%
7 | COc1ccc(-c2nn(-c3cccc(NC(=O)c4ccc(N5CCOCC5)c(C(F)(F)F)c4)c3)cc2-c2ccncc2)cc1Cl | 11.2% | 47% | 81.4% | 23.6% | 42.7% | 68.2% | 74.3% | 74.2% | 72.3%
8 | O=C(CNC(=O)OCc1ccccc1)NCC(=O)Oc1ccc([N+](=O)[O-])cc1 | 98.7% | 109% | 111% | 11.8% | 89.8% | 98.1% | 107% | 87.6% | 104%
9 | O=C(NC(Cc1ccc(O)cc1)C(=O)N=Nc1c(O)[nH]c2ccccc12)c1ccccc1 (stereo not given) | 101% | 96.2% | 96.9% | 97.7% | 98.5% | 92.4% | 88.1% | 89.1% | 109%
10 | Cc1ccc(S(=O)(=O)OCCN(CCOS(=O)(=O)c2ccc(C)cc2)c2c[nH]c(=O)[nH]c2=O)cc1 | 99.7% | 92.2% | 100% | 95% | 94.6% | 101% | 100% | 104% | 102%
11 | CCOC(=O)CNC(=O)CCCCSc1ncnc2nc[nH]c12 | 103% | 95.3% | 109% | 106% | 91% | 93.4% | 94.9% | 102% | 110%
12 | O=C(CC(NC(=O)OCc1ccccc1)C(=O)OCc1ccccc1)OCc1ccccc1 (stereo not given) | 98.6% | 113% | 109% | 90.4% | 93.8% | 94.1% | 97.2% | 101% | 108%
13 | NC(=S)N=Nc1c(O)c2ccccc2c2ccccc12 | 98.4% | 75.9% | 38.7% | 26.1% | 47.2% | -99% (active) | -85.1% (active) | 1.8% (active) | 35%
14 | O=C(Nc1cccc(-n2cc(-c3ccncc3)c(-c3ccc(O)c(Cl)c3)n2)c1)Nc1cccc(C(F)(F)F)c1 | 22% | -0.929% (active) | 32.2% | -70.8% (active) | -15.7% (active) | -49% (active) | -49.9% (active) | 1.13% (active) | -5.89% (active)
15 | CN(C)CCOc1nc2ccccc2c2c1-c1ccc(Cl)cc1C2=O | -33.8% (active) | -63.8% (active) | 14.9% | 0.224% (active) | 2.76% (active) | -91.6% (active) | -39.5% (active) | -37.1% (active) | -49.9% (active)
